# Over roughly 39,000 sequences, “fluorescence intensity (a.u.)” has its median near 4,300; the highest 2% begin near 39,000. The sample holds the highest values, similar sequences and a random draw of the others, so the mix is not that of the screen.
# Target: T1, OsSMF1 (Oryza sativa, UniProt Q6ZLB0 1-436)
# T1 sequence: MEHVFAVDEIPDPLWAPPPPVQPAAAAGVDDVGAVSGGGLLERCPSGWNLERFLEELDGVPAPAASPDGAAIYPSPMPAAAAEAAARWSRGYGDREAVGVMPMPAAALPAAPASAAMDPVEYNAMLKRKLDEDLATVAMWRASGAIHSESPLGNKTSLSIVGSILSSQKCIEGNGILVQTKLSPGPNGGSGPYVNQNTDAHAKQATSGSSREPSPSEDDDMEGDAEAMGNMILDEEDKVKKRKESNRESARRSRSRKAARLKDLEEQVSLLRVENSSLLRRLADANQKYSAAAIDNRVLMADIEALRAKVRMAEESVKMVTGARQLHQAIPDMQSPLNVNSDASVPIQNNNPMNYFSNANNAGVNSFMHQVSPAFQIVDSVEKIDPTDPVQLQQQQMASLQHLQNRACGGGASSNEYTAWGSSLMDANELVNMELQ
# Assay: protein-binding microarray (RPBM); PBS, 2% BSA, 51.3 ng/ul salmon testes DNA, 50 uM zinc acetate, 200 nM TF, 25 C, 1 h; high values mean tight binding
# Conditions: protein: recombinant; tags: N-terminal polyhistidine and DsRed monomer fusion (pET32a); chain copies: 2; label: CyDye5-dUTP incorporated in the synthesized complementary strand; 3' TTTTT single-stranded linker to array surface; dsDNA, one strand shown
# Summary of the method: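 Using Ni–NTA, transcription factors fused N-terminally to polyhistidine and DsRed were purified after expression in E. coli BL21-CodonPlus. These were incubated at 200 nM with a blocked, double-stranded custom Agilent array for 1 h at 25 °C in a buffer containing 50 µM zinc acetate, and the array was washed. The binding signal is per-feature fluorescence intensity (arbitrary units) on an Axon 4000B scanner.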
row,Sequence,binding signal
1,CATTGGTGGCGTAATGTGGTTGTTAGTGATTTGTTGCACCCGGAGTCACCTAGTGCAG,3460 fluorescence intensity (a.u.)
2,AGATCCCGAATTCGTGCCACGTGATCTGCCGTCGTGTATTCGGAGTCACCTAGTGCAG,6050 fluorescence intensity (a.u.)
3,ATCGGCAAACGCGTTCCACCAAAACCCTCCACGTCAGCATCGGAGTCACCTAGTGCAG,29800 fluorescence intensity (a.u.)
4,AAATCAGGAGCCTCTGCCATTGGTTTGTGAAGCTACATCGCGGAGTCACCTAGTGCAG,65500 fluorescence intensity (a.u.)
5,CTCTAAATTTGTGCAGATGTGTCACCTAGATCCCTGAACTCGGAGTCACCTAGTGCAG,4340 fluorescence intensity (a.u.)
6,GCTCGCCTTTTATCGCAGCCAAAGCCATGAAATTTCCCCACGGAGTCACCTAGTGCAG,27500 fluorescence intensity (a.u.)
7,GGTTGAATCAAATTGTTCCTCTGTTACACTTACACATCATCGGAGTCACCTAGTGCAG,3250 fluorescence intensity (a.u.)
8,TACTTATCCAGATTCAAAAGATAAAATTTATTATATTATACGGAGTCACCTAGTGCAG,12600 fluorescence intensity (a.u.)
9,AATCGTGTCCATGGTCTCCACCTCACGGGAGATTCTCCGCCGGAGTCACCTAGTGCAG,3830 fluorescence intensity (a.u.)
10,CATCGTCCGCCGTGACACGCTGGCGGAGTCCGTGGTGCTACGGAGTCACCTAGTGCAG,5010 fluorescence intensity (a.u.)
11,CAAGAGATAAGGAGCAATCGATCCAGCGTGGCGGCATGCACGGAGTCACCTAGTGCAG,3470 fluorescence intensity (a.u.)
12,TTTTCGATATATAATTGCCACGTAAGCGTCACGTCAATGCCGGAGTCACCTAGTGCAG,34300 fluorescence intensity (a.u.)
13,ATTGAAAATTCTCTACTCTTTACACGTGTCCATCATCCCACGGAGTCACCTAGTGCAG,19100 fluorescence intensity (a.u.)
14,CACAACTTTTGATTTCAGGACATATGTGTTCAGCTTTCCTCGGAGTCACCTAGTGCAG,3370 fluorescence intensity (a.u.)
15,CGGAAAAGAAAGCCATGGAAGAAATGACGCAAGCAGCGGACGGAGTCACCTAGTGCAG,4230 fluorescence intensity (a.u.)
16,ATCCACCGCTGAGTCCCAGACGAGCGAGGGCCAGATCATCCGGAGTCACCTAGTGCAG,3410 fluorescence intensity (a.u.)
17,GATCAAGGAGGCCGTGGCGGACAGGGAGTGCGGGGTGGATCGGAGTCACCTAGTGCAG,3360 fluorescence intensity (a.u.)
18,ATAAAGTAACACATACACAAAGCCACATCATCAATATTTTCGGAGTCACCTAGTGCAG,8990 fluorescence intensity (a.u.)
19,TCCCACTCGATTTGGGAGAAAATACAGGGATTAAACTCTGCGGAGTCACCTAGTGCAG,3550 fluorescence intensity (a.u.)
20,CCGTGCTACAGCTGGCTACAAATATGTAGCCCTATGCTCTCGGAGTCACCTAGTGCAG,18300 fluorescence intensity (a.u.)
21,GGGCTTCGTCCCCATCATCTCCTGCCACCTCAAACACCTGCGGAGTCACCTAGTGCAG,3520 fluorescence intensity (a.u.)

row,Sequence,binding signal
1,ATACCGCGACAATGACATCTGAGTCAATGACTCGTGATAACGGAGTCACCTAGTGCAG,4510 fluorescence intensity (a.u.)
2,ACAAAGGAGAAGAAGCCATGATGTGGAGTTGGCCGGTGGCCGGAGTCACCTAGTGCAG,3800 fluorescence intensity (a.u.)
3,AAGATCTGTATGCCTCATGAGGGTTGGTGTGTAATACTCCCGGAGTCACCTAGTGCAG,3890 fluorescence intensity (a.u.)
4,ACACTGTTCACCATGATCCACGTATATATGTGACGAAAATCGGAGTCACCTAGTGCAG,4560 fluorescence intensity (a.u.)
5,TTTAACTATGAGAATATATAGTACGTGTTGAGACATGAAACGGAGTCACCTAGTGCAG,27800 fluorescence intensity (a.u.)
6,TCCATGCTGGTTTTAGTCCTACGTGACAATACAGTCAGCACGGAGTCACCTAGTGCAG,5640 fluorescence intensity (a.u.)
7,TGTTCTAACAATAGCATTTCTTGCATTTAACTATGTTCCTCGGAGTCACCTAGTGCAG,52900 fluorescence intensity (a.u.)
8,ATTTCTAATGCCACGTTAACGCCACGTGGAAAGAAGACCGCGGAGTCACCTAGTGCAG,17900 fluorescence intensity (a.u.)
9,GCGCGCGCCACCGCACCCGCGACGCCGACGTGTTCATGACCGGAGTCACCTAGTGCAG,5890 fluorescence intensity (a.u.)
10,CTCTCCTCTCCTCTTGGTGATGACTGATCGATGACCACCACGGAGTCACCTAGTGCAG,4680 fluorescence intensity (a.u.)
11,AAATGCTGACTGGACTGCCACGTGTACGCCACGTAGACCACGGAGTCACCTAGTGCAG,45400 fluorescence intensity (a.u.)
12,GGACACCCGCTCCGCGTCGCGCGCACGCTAGAAGAACTCCCGGAGTCACCTAGTGCAG,3140 fluorescence intensity (a.u.)
13,TGAGATATATATTTCGTATGTATATAGAGAAATAAAGAAACGGAGTCACCTAGTGCAG,57100 fluorescence intensity (a.u.)
14,ATGGACTGTTTTGTCAACTAAGTAATGCATGACACGTGGACGGAGTCACCTAGTGCAG,14500 fluorescence intensity (a.u.)
15,GCAAAATGTCAGGCCGACACAACCCGTCATACTCTTCATGCGGAGTCACCTAGTGCAG,3480 fluorescence intensity (a.u.)
16,TGCTGATGTTGCTGCTAAAATTGCACCATTGTTGTGTAACCGGAGTCACCTAGTGCAG,40700 fluorescence intensity (a.u.)
17,TCGATTCCAGCTGTGGCACCCATAGAGAAATGAGCCCGTCCGGAGTCACCTAGTGCAG,56300 fluorescence intensity (a.u.)
18,TTTTATGTATGTATTCAAATATTTCGATGTGACGGAATTTCGGAGTCACCTAGTGCAG,4210 fluorescence intensity (a.u.)
19,AGAAGAAGAGGAAGCTGTGGGTCAGGTGGGTTTCCGCCCACGGAGTCACCTAGTGCAG,41300 fluorescence intensity (a.u.)
20,GGCTCAAAAGATTCATCTCGCGATTTCCATACAAACTGTACGGAGTCACCTAGTGCAG,46300 fluorescence intensity (a.u.)
21,GCGCCGCGGTGGAGGCGAGTGGGCGACACGTGGGAAGTGGCGGAGTCACCTAGTGCAG,6610 fluorescence intensity (a.u.)

# — PMC7819943, “Rice protein-binding microarrays: a tool to detect cis-acting elements near promoter regions in rice”
